# Reference: PubChem BioAssay AID504523 (Broad Institute, 2011)
# Out of some 340,000 compounds screened, about 490 (0.14%) were called active. This is one part of a sample in which actives are shown more often than they occur. A number with no mark means an inactive call. No stated cut-off is given here; in the data, active means inhibition above about 12%; inconclusive means no clear call, values can overlap the other calls; inactive means below about 7.3%.
# Biological target: Kelch-like ECH-associated protein 1 (Homo sapiens) (UniProt Q14145)
# Sequence (Q14145 whole entry, looked up, the tested form may be a part): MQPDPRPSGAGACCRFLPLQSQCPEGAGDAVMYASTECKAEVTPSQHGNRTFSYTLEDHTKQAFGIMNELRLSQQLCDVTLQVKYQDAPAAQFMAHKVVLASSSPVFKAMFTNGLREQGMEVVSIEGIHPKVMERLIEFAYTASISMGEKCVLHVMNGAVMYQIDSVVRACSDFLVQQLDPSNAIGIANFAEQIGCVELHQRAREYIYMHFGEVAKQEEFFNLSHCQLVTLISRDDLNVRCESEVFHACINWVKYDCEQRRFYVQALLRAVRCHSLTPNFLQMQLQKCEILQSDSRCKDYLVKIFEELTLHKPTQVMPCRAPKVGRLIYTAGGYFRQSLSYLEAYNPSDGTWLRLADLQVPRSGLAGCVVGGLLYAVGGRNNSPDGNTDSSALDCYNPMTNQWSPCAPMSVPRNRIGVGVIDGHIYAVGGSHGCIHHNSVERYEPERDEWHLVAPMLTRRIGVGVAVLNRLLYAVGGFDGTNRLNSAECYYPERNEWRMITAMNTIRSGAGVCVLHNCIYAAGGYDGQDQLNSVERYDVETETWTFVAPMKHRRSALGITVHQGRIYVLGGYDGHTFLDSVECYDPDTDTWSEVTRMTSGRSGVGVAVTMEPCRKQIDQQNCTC
# Assay: Keap1-Nrf2 protein-protein interaction inhibitors, primary screen, biochemical, fluorescence polarization, single point (AID 504523);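 further: human Keap1 Kelch domain with fluorescein labeled Nrf2 9mer peptide probe; 0% = neutral control wells and 100% = peptide positive control; higher means more block of Keap1 binding to Nrf2 peptide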
# Conditions: Keap1 Kelch-Nrf2 peptide fluorescence polarization, 1536-well; at 9.4 µM; active compounds read high
row,Compound,inhibition
1,CC(C)=N/N=C1/NC(=O)C(Cc2ccccc2)S1 (centres undefined),-5.03%
2,CN(C)C(=S)N=c1ssc(=S)n1Cc1ccco1,-0.0433%
3,O=C(CSc1n[nH]c(-c2cccs2)n1)N1CCCCC1,-2.81%
4,Nc1ccccc1SC(C[N+](=O)[O-])c1ccccc1 (centres undefined),-4.52%
5,COc1ccc(C2NC(=O)C(=O)/C2=C(\O)c2ccc(Cl)cc2)cc1OC (centres undefined),-0.168%
6,COc1cc(/C=N/N=C(\N)c2nonc2N)cc(OC)c1OC,1.13%
7,O=C1Nc2ccc([N+](=O)[O-])cc2C1=Nc1cccc(CO)c1,2.07%
8,Cc1cccc(N=Nc2c(O)[nH]c3ccc(F)cc23)c1,0.392%
9,O=C(CCc1ccccc1)NNC(=O)COc1ccc(Cl)cc1,-4.48%
10,O=C(O)CC(Cn1cnnn1)c1ccccc1 (centres undefined),20.2% (active)
11,CCN1/C(=C\c2ccc3ccccc3[n+]2CC)Sc2cc(C)ccc21,15.5% (active)
12,CN1c2ccc([N+](=O)[O-])cc2C(C)(C)C12C=Cc1cc(C(=O)O)ccc1O2 (centres undefined),4.39%
13,Cc1nc(CN(C)C(=O)CC2C(=O)NCCN2Cc2ccc(F)cc2)cs1 (centres undefined),-0.6%
14,O=C1CC(C(F)(F)C(F)(F)C(F)(F)C(F)(F)F)=Nc2ccccc2N1,-1.59%
15,COc1ccccc1CCNC(=O)CN1C(=O)NC2(CCCC2)C1=O,-5.6%
16,O=C(CNC(=O)c1ccc(Br)o1)NCC1CCCO1 (centres undefined),3.4%
17,COc1ccc(/C=N/Nc2ncnc3sc4c(c23)CCCC4)cc1O,-9.16%
18,Cc1ccc(S(=O)(=O)N2[C@@H](c3cccc4ccccc34)C(C(=O)O)=C[C@H]2C(C)(C)C)cc1,6.06%
19,COc1ccc(NS(=O)(=O)c2cc(NC(=O)CC(=O)c3ccc([N+](=O)[O-])cc3)ccc2C)cc1,-4.68%
20,Cc1nc2ccccn2c1C(=O)NN=C1CCN(C)CC1,-3.6%

row,Compound,inhibition
1,COC(C[C@H](O)CC(=O)COCc1ccccc1)OC,-0.107%
2,Oc1ccc(-c2nc3ccccc3nc2-c2ccc(O)cc2O)c(O)c1,5.29%
3,Cc1noc(C)c1COC(=O)Cn1c(C)nc2ccccc21,1.41%
4,O=C(CNCc1ccco1)Nc1cc(S(=O)(=O)N2CCOCC2)ccc1N1CCCC1,-2.82%
5,CC1(C)CC(=O)C(C2=NC(C)(C)Cc3ccccc32)=C(O)C1,-1.79%
6,CCSc1nc(C)c(CCOc2cccc(C)c2)c(=O)[nH]1,1.88%
7,COC(=O)Cc1c(-c2[nH]c3ccccc3c2CC(=O)OC)[nH]c2ccccc12,-0.936%
8,O=C1CC(c2ccccc2)C(c2ccccc2)=NN1 (centres undefined),-8.87%
9,CCC1CCC2(CC1)NC(=O)N(CC(=O)Nc1ccc(OC)cc1)C2=O (centres undefined),-5.89%
10,COc1ccccc1C(=O)NCCn1cc(SCC(=O)NCc2ccco2)c2ccccc21,-4.2%
11,Cc1ccc(-n2ncc(C(=O)NC3CC3)c2C2CCN(C(=O)OC(C)(C)C)CC2)c(C)c1,-3.33%
12,O=C(Nc1cccc(S(=O)(=O)N2CCOCC2)c1)C12CC3CC(CC(C3)C1)C2,1.77%
13,COc1ccc(CCn2c(NN=C3CCCC3)nc3c2c(=O)[nH]c(=O)n3C)cc1,1.25%
14,O=C(CCNc1n[nH]c(=O)[nH]c1=O)N/N=C\c1ccc(Br)cc1,-2.4%
15,CN1CCOC1c1ccc(C2OCCN2C)cc1 (centres undefined),1.77%
16,CSCCC(NC(=O)COc1ccccc1)C(=O)N1CCN(c2cccc(C(F)(F)F)c2)CC1 (centres undefined),1.75%
17,COCCCNC(=O)C1CCC(CNS(=O)(=O)c2ccc(OC)cc2)CC1 (centres undefined),0.471%
18,COc1ccc(S(=O)(=O)N2C[C@H]3CON(C)[C@H]3C[C@H]2c2cccc(Br)c2)cc1,-1.34%
19,CC(C)C(NS(=O)(=O)c1cccs1)C(=O)Nc1nc(C(C)(C)C)cs1 (centres undefined),1.11%
20,CCCNc1c(N)c(=O)c1=O,-1.65%

row,Compound,inhibition
1,O=c1cnnc(Nc2ccccc2F)[nH]1,-0.638%
2,Oc1ccc2ccc3cccc[n+]3c2c1,128% (active)
3,COc1ccc(CNCCCO)cc1OC,-3.09%
4,Cc1ccc(OC(=O)c2cncc(Br)c2)c(C)c1,5.58%
5,CCCCN(C(=O)C(CCSC)N1C(=O)c2ccccc2C1=O)c1c(N)n(CCC)c(=O)[nH]c1=O (centres undefined),-8.81%
6,O=S(=O)(Nc1ccccc1)c1ccc(NS(=O)(=O)c2cccs2)cc1,-1.45%
7,CCN(CC)CCCC(C)n1c2nc(=O)[nH]c(=O)c-2nc2cc(Cl)ccc21 (centres undefined),152% (active)
8,O=C(NCCOCc1ccc(Cl)cc1)c1ncn[nH]1,18.3% (active)
9,O=C(Nc1ccccn1)C1CCN(S(=O)(=O)c2ccc3c(c2)OCCO3)CC1,24.3% (active)
10,O=C(Nc1ccccn1)C1CCN(S(=O)(=O)c2ccccc2)CC1,-4.55%
11,CCC1CCc2c(sc(NC(C)=O)c2C#N)C1 (centres undefined),-1.96%
12,Cc1cc(=O)oc(C)c1C(=O)NC1CC(C)(C)NC(C)(C)C1,-0.963%
13,O=C(CCc1ccccc1)NNc1ccc(F)cc1,12.6% (active)
14,CCCC(NC(=O)c1ccccc1)c1nc2ccccc2n1Cc1ccc(C(=O)OC)o1 (centres undefined),-2.49%
15,O=C(C[n+]1cc(Br)cc2ccccc21)c1ccc(F)cc1,-7.79%
16,CC(OC(=O)c1ccccc1OCc1ccc(Cl)cc1)C(N)=O (centres undefined),-6.61%
17,O=C(NCc1cccs1)C1CCN(S(=O)(=O)c2ccc3c(c2)OCCO3)CC1,-2.29%
18,O=C(C1=C(O)C(=O)N(CCOCCO)C1c1ccccn1)c1cccs1 (centres undefined),5.97%
19,CC(O)c1ccc(OCCN(C)c2ccccn2)cc1 (centres undefined),2.21%
